Test results: PubChem BioAssay (NCI)
The panel holds about 79,000 compounds, 15% with a hit somewhere; the sample as a whole holds those more often. Calls of active or inactive are those of the source. Cut-off read from the data, not from the text of the source: active = growth inhibition above about 70%; inactive = the rest.

Assays:
[1] = NCI Yeast Anticancer Drug Screen. Data for the rad50 strain (AID 155);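 note: 0% = growth of vehicle-only cultures of the same strain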; settings: S. cerevisiae rad50 strain growth inhibition, hits give high values; at 50.0 µM unless noted
Summary of the method: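 DNA repair mutant yeast, compound exposure, growth read-out; inhibition is taken relative to vehicle.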

[2] = NCI Yeast Anticancer Drug Screen. Data for the mec2-1 strain (AID 157); settings: S. cerevisiae mec2-1 strain, hits give high values; at 50.0 µM unless noted
Summary of the method: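 Test agents were screened against the mec2-1 yeast strain, with defined DNA repair or cell cycle alteration. Growth was scored as inhibition against vehicle-only controls.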

[3] = NCI Yeast Anticancer Drug Screen. Data for the sgs1 mgt1 strain (AID 161);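 note: 0% = growth of cultures given vehicle only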; settings: S. cerevisiae sgs1 mgt1 strain, hits give high values; at 50.0 µM unless noted
Summary of the method: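 Read-out: growth inhibition vs vehicle controls. Cells: mutant yeast strain deficient in DNA damage repair.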

[4] = NCI Yeast Anticancer Drug Screen. Data for the cln2 rad14 strain (AID 165);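 note: 0% = growth equal to vehicle treated cultures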; settings: S. cerevisiae cln2 rad14 strain, hits give high values; at 50.0 µM unless noted
Summary of the method: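 Growth of compound-exposed yeast (cln2 rad14 genotype) measured and expressed as inhibition relative to vehicle.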

[5] = NCI Yeast Anticancer Drug Screen. Data for the bub3 strain (AID 167); settings: S. cerevisiae bub3 mutant strain, hits give high values; at 50.0 µM unless noted
Summary of the method: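 In this screen, a yeast mutant lacking normal mitotic checkpoint function is challenged with compound. Relative growth versus vehicle gives the inhibition value.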

[6] = NCI Yeast Anticancer Drug Screen. Data for the mlh1 rad18 strain (AID 175); settings: S. cerevisiae mlh1 rad18 strain growth inhibition, hits give high values; at 50.0 µM unless noted
Summary of the method: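 In this whole-cell yeast screen, a strain with altered DNA damage repair is challenged with compound, and its growth is measured against matched vehicle-treated controls.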

Measured: growth inhibition

CCCCCCCCCCCCCCCCCCS(=O)(=O)CC(O)CO (centres undefined)
inactive: [1] -4.45% | [2] 5.2% | [3] -1.4% | [4] 2.4% | [5] -11% | [6] 12.4%

Clc1ccc(N=Nc2nc3ccccc3nc2N=Nc2ccc(Cl)cc2Cl)c(Cl)c1
inactive: [1] -32.5% | [2] -4.6% | [3] -13.2% | [4] 3.25% | [5] -5.75% | [6] 0.55%

O=C(F)c1cccc2ccccc12
inactive: [1] -25.9% | [2] -14.7% | [3] -1% | [4] 7.6% | [5] -19.6% | [6] -31.3%

COc1ccc(CCNC(=O)[C@H]2CCCC[C@@H]2CCO)cc1OC
inactive: [1] 15.5% | [2] 10.6% | [3] -46.9% | [4] 3.25% | [5] -42.8% | [6] -9%

Nc1ccc(N=Nc2c(S(=O)(=O)O)cc3ccccc3c2S(=O)(=O)O)cc1
inactive: [1] -23% | [2] -30.4% | [3] -38.2% | [4] -18.3% | [5] -46.5% | [6] -27.6%

CCOC(=C\C(=O)NC)/C=C/c1ccc([N+](=O)[O-])cc1
inactive: [1] -5.75% | [2] 0.65% | [3] -6.1% | [4] -18.4% | [5] 5.85% | [6] -3.45%

CN(C)C(C)(CO)CO
inactive: [1] 17.4% | [2] -6.55% | [3] 0.65% | [4] 6.45% | [5] 9.2% | [6] 0.55%

C(#Cc1ccccc1)COc1ccccc1
inactive: [1] 9.9% | [2] 11.9% | [3] -15.1% | [4] 1.5% | [5] 17.1% | [6] -5.25%

CCNC(=O)c1ccccc1N=NN(C)C
inactive: [1] -1.15% | [2] 25.4% | [3] -0.65% | [4] 5.65% | [5] 5% | [6] 21.9%

COc1cccc(C)c1C(=O)O
inactive: [1] -4.05% | [2] 1.7% | [3] 5.7% | [4] -20.1% | [5] -32% | [6] -5.4%

CCC(CC)C(O)C(C)C(C)O (centres undefined)
inactive: [1] 1.3% | [2] -8.8% | [3] -10.6% | [4] 4.8% | [5] -11.2% | [6] -4.75%

Cc1ccc(NP(=O)(Nc2ccc(C)cc2)c2ccc([N+](=O)[O-])cc2)cc1
active: [1] 93.2% | [2] 94.2% | [3] 92.7% | [4] 92.1% | [5] 85.3% | [6] 95.6%

C=C(Br)CNC(=O)C(O)(c1ccccc1)c1ccccc1
inactive: [1] -4.15% | [2] 3.65% | [3] 0% | [4] -15.6% | [5] 5.15% | [6] -16.9%

CCCCCCCOC(=O)CO
inactive: [1] 22.4% | [2] 6.65% | [3] 16.2% | [4] 16.9% | [5] 1.95% | [6] 19.4%

CC1=C(C(=O)Nc2cc(=O)n(C)c(=O)n2C)C(c2ccco2)C(C(=O)Nc2cc(=O)n(C)c(=O)n2C)=C(C)N1
inactive: [1] -0.5% | [2] 17.9% | [3] -10.9% | [4] 13.3% | [5] -4.6% | [6] -0.4%

Cc1nc2c(cc1C(=O)NN)c(=O)n(C)c(=O)n2C
inactive: [1] 8.8% | [2] -1.9% | [3] -8.5% | [4] -5.85% | [5] -8.05% | [6] 31.6%

CC(C)(C)OC(=O)CC(NC(=O)OC(C)(C)C)C(=O)NC(C(=O)O)C(O)c1ccccc1 (centres undefined)
inactive: [1] -19.4% | [2] -24.9% | [3] -15.3% | [4] -22.9% | [5] -9.45% | [6] -28.6%

CC(=O)OCCOCNC(=S)N/N=C(\C)c1ccco1
inactive: [1] -19.9% | [2] -8.3% | [3] 3.4% | [4] 3.8% | [5] -4.95% | [6] -11.9%

COc1cccc(/C=C/c2ccnnc2)c1
inactive: [1] 4.3% | [2] -2.8% | [3] -7.55% | [4] -7.65% | [5] 16.9% | [6] -3.85%

Nc1nc(CCc2ccc(NC(=O)CBr)cc2)c(CCCCc2ccccc2)c(=O)[nH]1
inactive: [1] 16.4% | [2] 1.85% | [3] 25.8% | [4] 24.2% | [5] 3.75% | [6] 16.2%

CN1C(C)(C)CC(=O)C(Br)C1(C)C (centres undefined)
inactive: [1] -37.8% | [2] -45% | [3] -33.8% | [4] -6.2% | [5] -6.75% | [6] -29.4%

COC1OC(CO)C(O)C1OS(C)(=O)=O (centres undefined)
inactive: [1] -11.7% | [2] -4.25% | [3] -10.3% | [4] -1.2% | [5] -4.45% | [6] -8.3%

COc1ccc(N=N/C(=N/NC(=O)c2cc(Cl)ccc2C(=O)c2ccccc2)c2ccc(N(CCC#N)CCC#N)cc2C)cc1
inactive: [1] 3.2% | [2] 12.6% | [3] -32.9% | [4] 12.5% | [5] -11.9% | [6] 12.8%

CC1=C(c2ccccc2)OC(c2ccccc2)=C[P+]1(c1ccccc1)c1ccccc1
active: [1] 97.8% | [2] 99.5% | [3] 99.4% | [4] 99.3% | [5] 99.3% | [6] 99.2%

Nc1c(Cl)ncnc1NCc1ccco1
inactive: [1] 5.25% | [2] -4.2% | [3] -13.8% | [4] -13.8% | [5] -1.05% | [6] -7.85%

Fc1c(F)c(-c2c(F)c(F)c(S)c(F)c2F)c(F)c(F)c1S
inactive: [1] -1.15% | [2] 3.75% | [3] 21.3% | [4] 3.05% | [5] 0.7% | [6] -21.9%

CC(C)C1CCC2C(CCC3C(C)(C(=O)O)CCCC23C)C1 (centres undefined)
inactive: [1] -2.35% | [2] 14.1% | [3] -0.85% | [4] 21% | [5] -12.8% | [6] 25.2%

CCN(CC)CCCNc1ncnc2c1C(c1ccccc1)c1ccccc1-2 (centres undefined)
inactive: [1] 8.5% | [2] -14.7% | [3] 1.7% | [4] 6% | [5] -4.85% | [6] -6.9%

COc1ccc(C2S/C(=C\c3ccc([N+](=O)[O-])cc3)C(=O)N2NC(=O)Cc2ccccc2)cc1 (centres undefined)
inactive: [1] 17.9% | [2] -7.95% | [3] 2.9% | [4] -23.8% | [5] 11.4% | [6] 8.65%

CC1CC[N+](C)(CC(=O)c2ccc(-c3ccc(C(=O)C[N+]4(C)CCC(C)CC4)cc3)cc2)CC1 (centres undefined)
inactive: [1] -8.2% | [2] 1.4% | [3] -12.7% | [4] 22.9% | [5] -3.15% | [6] -10.2%

C/C=C/Cc1n[nH]c(=O)c2c(C)[nH]nc12
inactive: [1] -13% | [2] -13.4% | [3] -9.55% | [4] -13.8% | [5] -5.85% | [6] -17.9%

OCCCCCCCl
inactive: [1] -28.8% | [2] -24.8% | [3] -11.6% | [4] -6.65% | [5] -3.05% | [6] 3.6%

C=CCONC(=O)c1ccc(Cl)cc1
inactive: [1] 0.5% | [2] 1.75% | [3] -4.2% | [4] -5.5% | [5] -19.2% | [6] 27.3%

O=[N+]([O-])c1cccc(S/N=C/c2ccccc2O)c1
active: [1] 98.8% | [2] 99.5% | [3] 99.2% | [4] 97.5% | [5] 99.2% | [6] 99%

O=c1cc2ccccc2nn1-c1ccccc1Cl
inactive: [1] 26.1% | [2] 6.4% | [3] 37.6% | [4] 36.5% | [5] 25.3% | [6] 34.5%

Cc1ccccc1OC(=O)Oc1ccccc1C
inactive: [1] 8.7% | [2] -2.6% | [3] 4.8% | [4] 1% | [5] 21.1% | [6] 21.9%

Nc1nc2ncn(CCO)c2c(=O)[nH]1
inactive: [1] 9.4% | [2] 1.95% | [3] 2.8% | [4] -0.65% | [5] 3.35% | [6] 16.4%

Clc1ccc(-c2cn3c(nc4ccccc43)c(-c3ccccc3)n2)cc1
inactive: [1] -7.65% | [2] 1.4% | [3] -10.1% | [4] 2.35% | [5] -22.5% | [6] -16%

c1nc2nc(N3CCOCC3)nc(N3CCOCC3)c2[nH]1
inactive: [1] 11.8% | [2] -0.8% | [3] 23.9% | [4] 8.45% | [5] -17.9% | [6] 8.7%
